# Source: article PMC11006913
# Where a chain is given by its changes, count along the chain named.
# What was measured:
# Test in all cases: PBM; 200 nM protein, PBS
# Details in all cases: dsDNA, one strand shown
# [1] = target: T1, PAX4 (Homo sapiens, UniProt O43316 9-242, R200K)
# T1 sequence: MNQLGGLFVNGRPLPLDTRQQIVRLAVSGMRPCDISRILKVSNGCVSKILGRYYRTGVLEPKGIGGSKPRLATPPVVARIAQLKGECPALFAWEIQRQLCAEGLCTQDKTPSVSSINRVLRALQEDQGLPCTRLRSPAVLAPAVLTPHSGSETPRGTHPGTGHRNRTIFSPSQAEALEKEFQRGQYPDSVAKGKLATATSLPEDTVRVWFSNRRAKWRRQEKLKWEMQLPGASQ
# [2] = target: T2, PAX4 (Homo sapiens, UniProt O43316 9-242)
# T2 sequence: T1 sequence with K192R
# [3] = target: ALX3 (Homo sapiens, UniProt O95076 139-225, N203Q)
# [4] = target: T3, PAX4 (Homo sapiens, UniProt O43316 9-242, R200Q)
# T3 sequence: T1 sequence with K192Q
# [5] = target: T4, PAX4 (Homo sapiens, UniProt O43316 9-242, F177V)
# T4 sequence: T1 sequence with F169V, K192R
# [6] = target: ALX3 (Homo sapiens, UniProt O95076 139-225)
# [7] = target: T5, PAX4 (Homo sapiens, UniProt O43316 9-242, F177Y)
# T5 sequence: T1 sequence with F169Y, K192R
# [8] = target: ALX3 (Homo sapiens, UniProt O95076 139-225, L168Q)
# [9] = target: ALX3 (Homo sapiens, UniProt O95076 139-225, L168V)
# [10] = target: T6, PAX4 (Homo sapiens, UniProt O43316 9-242, R227W)
# T6 sequence: T1 sequence with K192R, R219W
# [11] = target: ALX3 (Homo sapiens, UniProt O95076 139-225, N203S)
# [12] = target: MSX2 (Homo sapiens, UniProt P35548 130-214, R199I)
# [13] = target: MSX2 (Homo sapiens, UniProt P35548 130-214)
# [14] = target: MSX2 (Homo sapiens, UniProt P35548 130-214, F161Y)
# [15] = target: HOXD13 (Homo sapiens, UniProt P35453 263-343, T313R)
# [16] = target: HOXD13 (Homo sapiens, UniProt P35453 263-343)
# [17] = target: HOXD13 (Homo sapiens, UniProt P35453 263-343, T313A)
# [18] = target: HOXC9 (Homo sapiens, UniProt P31274 178-260, R222W)
# [19] = target: T7, NKX2-6 (Homo sapiens, UniProt A6NCS4 118-204)
# T7 sequence: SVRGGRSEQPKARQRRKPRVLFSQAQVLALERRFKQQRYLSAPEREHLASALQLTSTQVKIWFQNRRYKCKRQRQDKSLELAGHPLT
# [20] = target: T8, NKX2-6 (Homo sapiens, UniProt A6NCS4 118-204, F151L)
# T8 sequence: T7 sequence with F34L
# [21] = target: HOXA2 (Homo sapiens, UniProt O43364 129-215, R185T)
# [22] = target: HOXA2 (Homo sapiens, UniProt O43364 129-215, R185K)
# [23] = target: HOXA2 (Homo sapiens, UniProt O43364 129-215, Y150S)
# [24] = target: HOXA2 (Homo sapiens, UniProt O43364 129-215)
# Sequence of HOXA2 (Homo sapiens, UniProt O43364 129-215) (O43364 129-215): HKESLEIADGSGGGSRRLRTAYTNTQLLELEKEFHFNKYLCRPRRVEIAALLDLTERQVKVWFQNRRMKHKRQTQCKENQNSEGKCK
# Sequence of ALX3 (Homo sapiens, UniProt O95076 139-225, N203Q) (O95076 139-225 N203Q): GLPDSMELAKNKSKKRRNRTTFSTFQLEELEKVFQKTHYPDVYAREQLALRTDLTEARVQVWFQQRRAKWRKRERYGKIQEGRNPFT
# Sequence of ALX3 (Homo sapiens, UniProt O95076 139-225, N203S) (O95076 139-225 N203S): as the sequence (O95076 139-225 N203Q) above, with Q65S counted along it
# Sequence of ALX3 (Homo sapiens, UniProt O95076 139-225, L168V) (O95076 139-225 L168V): as the sequence (O95076 139-225 N203Q) above, with L30V, Q65N counted along it
# Sequence of ALX3 (Homo sapiens, UniProt O95076 139-225, L168Q) (O95076 139-225 L168Q): as the sequence (O95076 139-225 N203Q) above, with L30Q, Q65N counted along it
# Sequence of ALX3 (Homo sapiens, UniProt O95076 139-225) (O95076 139-225): as the sequence (O95076 139-225 N203Q) above, with Q65N counted along it
# Sequence of MSX2 (Homo sapiens, UniProt P35548 130-214, R199I) (P35548 130-214 R199I): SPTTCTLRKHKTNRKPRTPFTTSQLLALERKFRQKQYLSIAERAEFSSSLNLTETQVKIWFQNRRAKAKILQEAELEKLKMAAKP
# Sequence of HOXA2 (Homo sapiens, UniProt O43364 129-215, R185K) (O43364 129-215 R185K): as the sequence (O43364 129-215) above, with R57K counted along it
# Sequence of HOXA2 (Homo sapiens, UniProt O43364 129-215, Y150S) (O43364 129-215 Y150S): as the sequence (O43364 129-215) above, with Y22S counted along it
# Sequence of MSX2 (Homo sapiens, UniProt P35548 130-214) (P35548 130-214): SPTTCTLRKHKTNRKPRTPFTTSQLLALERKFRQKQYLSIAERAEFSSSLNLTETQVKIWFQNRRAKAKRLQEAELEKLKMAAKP
# Sequence of HOXD13 (Homo sapiens, UniProt P35453 263-343) (P35453 263-343): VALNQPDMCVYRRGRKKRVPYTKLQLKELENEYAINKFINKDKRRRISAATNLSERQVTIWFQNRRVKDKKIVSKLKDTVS
# Sequence of HOXC9 (P31274 178-260 R222W): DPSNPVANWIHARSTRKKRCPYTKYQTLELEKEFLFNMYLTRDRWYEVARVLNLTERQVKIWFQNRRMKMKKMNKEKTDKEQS
# Sequence of MSX2 (Homo sapiens, UniProt P35548 130-214, F161Y) (P35548 130-214 F161Y): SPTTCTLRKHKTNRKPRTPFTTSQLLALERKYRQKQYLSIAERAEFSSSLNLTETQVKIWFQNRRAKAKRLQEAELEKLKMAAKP
# Sequence of HOXD13 (Homo sapiens, UniProt P35453 263-343, T313A) (P35453 263-343 T313A): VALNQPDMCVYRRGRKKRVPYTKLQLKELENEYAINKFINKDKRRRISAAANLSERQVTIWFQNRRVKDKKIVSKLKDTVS
# Sequence of HOXD13 (Homo sapiens, UniProt P35453 263-343, T313R) (P35453 263-343 T313R): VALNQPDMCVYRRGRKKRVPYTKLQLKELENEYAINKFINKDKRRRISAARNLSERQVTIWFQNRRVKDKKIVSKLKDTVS
# Sequence of HOXA2 (Homo sapiens, UniProt O43364 129-215, R185T) (O43364 129-215 R185T): as the sequence (O43364 129-215) above, with R57T counted along it
sequence,measurement,setting,value
CGGCTGAG,binding signal,[1],"9.44 upbm affinity estimate (log intensity, higher = more binding, comparable within an allelic series)"
same,binding signal,[2],"9.36 upbm affinity estimate (log intensity, higher = more binding, comparable within an allelic series)"
same,binding signal,[3],"7.73 upbm affinity estimate (log intensity, higher = more binding, comparable within an allelic series)"
same,binding signal,[4],"9.42 upbm affinity estimate (log intensity, higher = more binding, comparable within an allelic series)"
same,binding signal,[5],"9.34 upbm affinity estimate (log intensity, higher = more binding, comparable within an allelic series)"
same,binding signal,[6],"7.82 upbm affinity estimate (log intensity, higher = more binding, comparable within an allelic series)"
same,binding signal,[7],"9.23 upbm affinity estimate (log intensity, higher = more binding, comparable within an allelic series)"
same,binding signal,[8],"7.79 upbm affinity estimate (log intensity, higher = more binding, comparable within an allelic series)"
same,binding signal,[9],"7.77 upbm affinity estimate (log intensity, higher = more binding, comparable within an allelic series)"
same,binding signal,[10],"9.35 upbm affinity estimate (log intensity, higher = more binding, comparable within an allelic series)"
same,binding signal,[11],"7.7 upbm affinity estimate (log intensity, higher = more binding, comparable within an allelic series)"
CCCCTGGC,binding signal,[1],"9.25 upbm affinity estimate (log intensity, higher = more binding, comparable within an allelic series)"
same,binding signal,[2],"9.29 upbm affinity estimate (log intensity, higher = more binding, comparable within an allelic series)"
same,binding signal,[12],"9.36 upbm affinity estimate (log intensity, higher = more binding, comparable within an allelic series)"
same,binding signal,[4],"9.32 upbm affinity estimate (log intensity, higher = more binding, comparable within an allelic series)"
same,binding signal,[5],"9.09 upbm affinity estimate (log intensity, higher = more binding, comparable within an allelic series)"
same,binding signal,[13],"9.68 upbm affinity estimate (log intensity, higher = more binding, comparable within an allelic series)"
same,binding signal,[7],"9.12 upbm affinity estimate (log intensity, higher = more binding, comparable within an allelic series)"
same,binding signal,[14],"9.68 upbm affinity estimate (log intensity, higher = more binding, comparable within an allelic series)"
same,binding signal,[10],"9.26 upbm affinity estimate (log intensity, higher = more binding, comparable within an allelic series)"
AATTTATA,binding signal,[1],"11.2 upbm affinity estimate (log intensity, higher = more binding, comparable within an allelic series)"
same,binding signal,[2],"11.4 upbm affinity estimate (log intensity, higher = more binding, comparable within an allelic series)"
same,binding signal,[3],"8.61 upbm affinity estimate (log intensity, higher = more binding, comparable within an allelic series)"
same,binding signal,[15],"10.9 upbm affinity estimate (log intensity, higher = more binding, comparable within an allelic series)"
same,binding signal,[4],"11.3 upbm affinity estimate (log intensity, higher = more binding, comparable within an allelic series)"
same,binding signal,[16],"11.7 upbm affinity estimate (log intensity, higher = more binding, comparable within an allelic series)"
same,binding signal,[5],"10.6 upbm affinity estimate (log intensity, higher = more binding, comparable within an allelic series)"
same,binding signal,[7],"10.8 upbm affinity estimate (log intensity, higher = more binding, comparable within an allelic series)"
same,binding signal,[17],"11.6 upbm affinity estimate (log intensity, higher = more binding, comparable within an allelic series)"
same,binding signal,[18],"11.1 upbm affinity estimate (log intensity, higher = more binding, comparable within an allelic series)"
same,binding signal,[10],"10.7 upbm affinity estimate (log intensity, higher = more binding, comparable within an allelic series)"
same,binding signal,[11],"8.71 upbm affinity estimate (log intensity, higher = more binding, comparable within an allelic series)"
CCAGGAGC,binding signal,[1],"9.4 upbm affinity estimate (log intensity, higher = more binding, comparable within an allelic series)"
same,binding signal,[2],"9.35 upbm affinity estimate (log intensity, higher = more binding, comparable within an allelic series)"
same,binding signal,[19],"9.22 upbm affinity estimate (log intensity, higher = more binding, comparable within an allelic series)"
same,binding signal,[4],"9.51 upbm affinity estimate (log intensity, higher = more binding, comparable within an allelic series)"
same,binding signal,[5],"9.26 upbm affinity estimate (log intensity, higher = more binding, comparable within an allelic series)"
same,binding signal,[7],"9.24 upbm affinity estimate (log intensity, higher = more binding, comparable within an allelic series)"
same,binding signal,[20],"9.26 upbm affinity estimate (log intensity, higher = more binding, comparable within an allelic series)"
same,binding signal,[10],"9.32 upbm affinity estimate (log intensity, higher = more binding, comparable within an allelic series)"
ATTATTTC,binding signal,[1],"10.8 upbm affinity estimate (log intensity, higher = more binding, comparable within an allelic series)"
same,binding signal,[2],"11.1 upbm affinity estimate (log intensity, higher = more binding, comparable within an allelic series)"
same,binding signal,[4],"10.9 upbm affinity estimate (log intensity, higher = more binding, comparable within an allelic series)"
same,binding signal,[5],"10.4 upbm affinity estimate (log intensity, higher = more binding, comparable within an allelic series)"
CGGTACCG,binding signal,[1],"9.38 upbm affinity estimate (log intensity, higher = more binding, comparable within an allelic series)"
same,binding signal,[2],"9.43 upbm affinity estimate (log intensity, higher = more binding, comparable within an allelic series)"
same,binding signal,[21],"7.62 upbm affinity estimate (log intensity, higher = more binding, comparable within an allelic series)"
same,binding signal,[3],"7.72 upbm affinity estimate (log intensity, higher = more binding, comparable within an allelic series)"
same,binding signal,[19],"9.13 upbm affinity estimate (log intensity, higher = more binding, comparable within an allelic series)"
same,binding signal,[4],"9.37 upbm affinity estimate (log intensity, higher = more binding, comparable within an allelic series)"
same,binding signal,[22],"10.4 upbm affinity estimate (log intensity, higher = more binding, comparable within an allelic series)"
same,binding signal,[5],"9.37 upbm affinity estimate (log intensity, higher = more binding, comparable within an allelic series)"
same,binding signal,[6],"7.9 upbm affinity estimate (log intensity, higher = more binding, comparable within an allelic series)"
same,binding signal,[7],"9.28 upbm affinity estimate (log intensity, higher = more binding, comparable within an allelic series)"
same,binding signal,[8],"7.73 upbm affinity estimate (log intensity, higher = more binding, comparable within an allelic series)"
same,binding signal,[20],"9.24 upbm affinity estimate (log intensity, higher = more binding, comparable within an allelic series)"
same,binding signal,[9],"7.69 upbm affinity estimate (log intensity, higher = more binding, comparable within an allelic series)"
same,binding signal,[10],"9.32 upbm affinity estimate (log intensity, higher = more binding, comparable within an allelic series)"
same,binding signal,[23],"10.4 upbm affinity estimate (log intensity, higher = more binding, comparable within an allelic series)"
same,binding signal,[11],"7.78 upbm affinity estimate (log intensity, higher = more binding, comparable within an allelic series)"
same,binding signal,[24],"7.54 upbm affinity estimate (log intensity, higher = more binding, comparable within an allelic series)"
TAAAGTAA,binding signal,[1],"10.7 upbm affinity estimate (log intensity, higher = more binding, comparable within an allelic series)"
same,binding signal,[2],"10.9 upbm affinity estimate (log intensity, higher = more binding, comparable within an allelic series)"
same,binding signal,[4],"10.8 upbm affinity estimate (log intensity, higher = more binding, comparable within an allelic series)"
